Measurements as given in PubChem BioAssay (Tox21).
Results filed as inconclusive are left out. Activity calls are given as the source filed them. Unless noted, calls come from the whole dose curve; as a rule, active = well fitted curve in the direction sought with a large enough effect in the repeat runs; inconclusive = weak or mixed curves; inactive = no such curve, though single readings can be large; an effect the other way counts as inactive or inconclusive.

Experiments:
[1] = qHTS assay for small molecule agonists of the p53 signaling pathway (AID 651631; calls by dose curve; note: nearly all actives have a fitted effect of over 15% in size)
Procedure, shortened: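 Fluorescence intensity from cleaved LiveBLAzer B/G substrate (2 h, room temperature) served as the signal. Beforehand, HCT-116 reporter cells bearing p53 response elements were treated 16 h at 37 °C with DMSO-dissolved compounds.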

[2] = qHTS assay for small molecules that induce genotoxicity in human embryonic kidney cells expressing luciferase-tagged ATAD5 (AID 651632); note: nearly all actives have a fitted effect of over 15% in size
Procedure, shortened: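 HEK293T cells carrying a luciferase reporter tagged to ATAD5 were exposed to compound or DMSO vehicle for 16 hr at 37C, 5% CO2. Amplite was added, and after 30 min at room temperature luciferase activity was read as a marker of ATAD5 induction.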

[3] = qHTS assay for small molecule agonists of the p53 signaling pathway - cell viability (AID 651633; calls by dose curve;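 note: p53RE-bla HCT reporter cells with a stable beta-lactamase p53 reporter; series mostly up to about 83 µM; nearly all actives have a fitted effect of over 30% in size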)
Procedure, shortened: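 Viability counter-read: CellTiter-Glo luminescence (30 min, room temperature) in the same p53RE-bla plates. These plates had been exposed to compounds for 16 h at 37 C.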

[4] = qHTS assay for small molecules that induce genotoxicity in human embryonic kidney cells expressing luciferase-tagged ATAD5 - cell viability (AID 651634; calls by dose curve; note: nearly all actives have a fitted effect of over 25% in size)
Procedure, shortened: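 HEK293T cells expressing luciferase-tagged ATAD5 were exposed to compound or DMSO for 15.5 hr at 37C, 5% CO2. Viability was then read as live-cell protease activity by CellTiter-Fluor fluorescence after 30 min at 37C.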

[5] = qHTS assay for small molecule disruptors of the mitochondrial membrane potential - cell viability (AID 720634; calls by dose curve;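 note: human HepG2 liver cancer cells; series mostly up to about 83 µM; nearly all actives have a fitted effect of over 20% in size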)
Procedure, shortened: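 HepG2 cells seeded overnight at 37 C, then exposed to compound or DMSO for 1 hr at 37 C, 5% CO2. m-MPI dye added, then CellTiter-Glo for 30 min at room temperature; viability read as ATP luminescence.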

[6] = qHTS assay to test for compound auto fluorescence at 590 nm (red) in HepG2 cells (AID 720674)
Procedure, shortened: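 Red autofluorescence (Ex/Em 540/590 nm, Rose Bengal sodium equivalents) was measured in HepG2 cells, 2,000 per well in MEM plus 10% FBS, plated overnight at 37 C. Readings were taken 1 hr after adding 23 nL compound or DMSO, at 37 C and 5% CO2.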

[7] = qHTS assay to test for compound auto fluorescence at 535 nm (green) in HepG2 cells (AID 720675)
[8] = qHTS assay to test for compound auto fluorescence at 460 nm (blue) in HEK293 cells (AID 720678)
Procedure, shortened: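 After cell attachment (4-5 hr, 37C), compounds were pinned onto HEK293 monolayers in 10% dialyzed FBS medium. The blue channel (405/460 nm) was read following overnight culture. Equivalency was calculated against triamterene.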

[9] = qHTS assay to test for compound auto fluorescence at 590 nm (red) in HEK293 cells (AID 720679)
Procedure, shortened: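 Plates of HEK293 cells (10% dialyzed FBS) are treated with 23 nL compound or DMSO vehicle after a 4-5 hr attachment period, incubated overnight at 37C, and read for red fluorescence at 540/590nm.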

[10] = qHTS assay to test for compound auto fluorescence at 535 nm (green) in HEK293 cells (AID 720680)
[11] = qHTS assay to test for compound auto fluorescence at 460 nm (blue) in HEK293 cell free culture (AID 720681)
Procedure, shortened: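 Blue fluorescence (Ex 405/Em 460 nm, triamterene-equivalent) was read immediately after pin transfer of compound or DMSO into medium (DMEM, 10% FBS) without cells.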

[12] = qHTS assay to test for compound auto fluorescence at 535 nm (green) in HEK293 cell free culture (AID 720682)
Procedure, shortened: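 Intrinsic compound fluorescence is measured in culture medium containing 10% FBS, with excitation at 485 nm and detection at 535 nm, referenced to fluorescein.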

[13] = qHTS assay to test for compound auto fluorescence at 590 nm (red) in HEK293 cell free culture (AID 720683)
Procedure, shortened: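 Red-channel autofluorescence of compounds in culture medium (DMEM, 10% FBS), no cells, measured at 540/590 nm. Rose Bengal sodium is the reference fluorophore for equivalence.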

[14] = qHTS assay to test for compound auto fluorescence at 460 nm (blue) in HepG2 cell free culture (AID 720685)
Procedure, shortened: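 Compound (23 nL) or DMSO pinned into cell-free MEM with 10% FBS; blue fluorescence read at 405/460 nm excitation/emission, expressed as auto-fluorescence equivalency to triamterene.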

[15] = qHTS assay to test for compound auto fluorescence at 535 nm (green) in HepG2 cell free culture (AID 720686)
[16] = qHTS assay to test for compound auto fluorescence at 460 nm (blue) in HepG2 cells (AID 720687)
Procedure, shortened: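 Blue-channel autofluorescence (Ex/Em 405/460 nm, triamterene-equivalent) was measured after 1 hr compound exposure at 37 C, 5% CO2. Cells were HepG2, plated overnight at 37 C in MEM plus 10% FBS.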

[17] = target: Glucocorticoid receptor (Homo sapiens) (UniProt P04150); test: qHTS assay to identify small molecule agonists of the glucocorticoid receptor (GR) signaling pathway (AID 720691; active = well fitted activation curve with a large enough effect in the signal ratio in the repeat runs, not every such curve was filed as active; the % refers to the signal ratio)
Procedure, shortened: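 GR-bla HeLa cells (beta-lactamase reporter under glucocorticoid response element) were plated 4 h at 37 C/5% CO2, given compounds in DMSO, and incubated 18 h at 37 C. LiveBLAzer B/G FRET substrate was added for 2 h at room temperature, then fluorescence intensity read.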

[18] = target: Glucocorticoid receptor (Homo sapiens) (UniProt P04150); test: qHTS assay to identify small molecule antagonists of the glucocorticoid receptor (GR) signaling pathway (AID 720692; active = well fitted inhibition curve with a large enough effect in the signal ratio in the repeat runs, not every such curve was filed as active; the % refers to the signal ratio)
Procedure, shortened: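 GR-bla HeLa cells (beta-lactamase reporter under glucocorticoid response element) were pre-plated 4 h at 37 C, treated with compounds plus 5 nM dexamethasone (final) for 18 h, then read by LiveBLAzer B/G FRET fluorescence after 2 h.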

[19] = qHTS assay for small molecule disruptors of the mitochondrial membrane potential (AID 720635)
Procedure, shortened: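 Mitochondrial membrane potential tracked with Mito-MPS dye, red aggregates (ex 540/em 590 nm) against green monomers (ex 490/em 535 nm). Compound treatment 1 hr at 37C, dye 30 min in HepG2.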

[20] = qHTS assay to test for compound auto fluorescence at 590 nm (red) in HepG2 cell free culture (AID 720684)
Procedure, shortened: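 Steps: dispense MEM/10% FBS medium, no cells; pin compound or DMSO vehicle; read red channel, Ex/Em 540/590 nm. Output given as Rose Bengal sodium equivalents.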

Measured: Potency

Chain of Glucocorticoid receptor (Homo sapiens) (P04150 whole entry, looked up): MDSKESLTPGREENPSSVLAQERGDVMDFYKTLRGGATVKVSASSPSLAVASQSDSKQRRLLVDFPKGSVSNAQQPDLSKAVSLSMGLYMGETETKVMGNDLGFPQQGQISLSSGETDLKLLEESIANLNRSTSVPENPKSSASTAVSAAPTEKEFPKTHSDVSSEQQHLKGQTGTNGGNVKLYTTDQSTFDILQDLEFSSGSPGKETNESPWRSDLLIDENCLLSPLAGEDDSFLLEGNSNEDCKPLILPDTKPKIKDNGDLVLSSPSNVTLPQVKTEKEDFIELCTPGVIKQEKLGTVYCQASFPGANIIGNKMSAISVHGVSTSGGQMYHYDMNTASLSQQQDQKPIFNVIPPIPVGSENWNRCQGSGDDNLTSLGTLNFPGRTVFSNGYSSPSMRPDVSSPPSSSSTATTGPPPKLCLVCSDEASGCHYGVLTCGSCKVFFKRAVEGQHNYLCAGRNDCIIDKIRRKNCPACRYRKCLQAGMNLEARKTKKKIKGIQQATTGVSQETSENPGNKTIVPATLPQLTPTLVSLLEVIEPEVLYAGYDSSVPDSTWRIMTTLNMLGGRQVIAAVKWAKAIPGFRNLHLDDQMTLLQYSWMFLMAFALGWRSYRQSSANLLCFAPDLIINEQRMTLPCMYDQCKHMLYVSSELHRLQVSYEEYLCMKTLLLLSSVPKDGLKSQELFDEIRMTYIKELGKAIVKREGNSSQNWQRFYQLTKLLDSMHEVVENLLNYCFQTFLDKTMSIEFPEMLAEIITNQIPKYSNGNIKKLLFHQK

CC(C)C1(C)N=C(c2ncccc2C(=O)O)NC1=O (stereo not drawn)
not listed: [19] | [20]
inactive: all other assays above

CCCCCCCCCCCCN(C)C
not listed: [8]
inactive: all other assays above

CN(C)N
not listed: [20]
inactive: all other assays above

CC(C)OC(=O)Cc1ccccc1
inactive: all assays above

O=S(=O)(Cl)Cl
not listed: [18]
inactive: all other assays above

CCCC[N+]1(C)[C@@H]2CC(OC(=O)[C@H](CO)c3ccccc3)C[C@H]1[C@@H]1O[C@@H]12 (stereo partly drawn)
not listed: [11]
inactive: all other assays above

CCCCC(CC)CO[N+](=O)[O-] (stereo not drawn)
not listed: [8] | [11]
inactive: all other assays above

COC(=O)Cc1ccccc1
not listed: [12] | [19]
inactive: all other assays above

CC(C)(c1ccccc1)c1cc(-n2nc3ccccc3n2)c(O)c(C(C)(C)c2ccccc2)c1
not listed: [12] | [19]
inactive: all other assays above

O=C(NCNC(=O)NC1C(=O)NC(=O)N1CO)NC1C(=O)NC(=O)N1CO (stereo not drawn)
not listed: [8]
inactive: all other assays above

CCC(C)Cl (stereo not drawn)
not listed: [12]
inactive: all other assays above

CCCCC#N
not listed: [5] | [17] | [18]
inactive: all other assays above

COc1cc(CC(C)N)c(OC)cc1Br (stereo not drawn)
not listed: [17] | [18]
inactive: all other assays above

OC[P+](CO)(CO)CO
not listed: [19]
inactive: all other assays above

C=CC(=O)NC(C)(C)CC(C)=O
not listed: [18] | [19]
inactive: all other assays above
